Screens as filed in PubChem.
Artemis inh: inhibitors of human Artemis endonuclease activity; recombinant Artemis, quenched FAM hairpin cleavage fluorescence; inhibition, % at 10 µM; 30,000 tested, 0.78% active;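 active = at 10 µM dose, at least 30% inhibition, measured as corrected fluorescence normalized to stimulator and neutral control wells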
Numbers without * were called inactive. This excerpt belongs to a sample that is enriched for hits.

SMILES	Artemis inh
O=C(Cc1cn2ccsc2n1)OCc1ccccc1	-6
CC(/C=C(\NC(=O)c1ccccc1)C(=O)N=Nc1c(O)[nH]c2ccc(C)cc12)=C\c1ccccc1	14
CCCC(=O)N1CCN(c2ccc(NC(=O)C(C)(C)C)cc2)CC1	-6
O=C(Nc1nc2nc(-c3ccccc3)cc(=O)n2[nH]1)c1ccccc1	-1
N#Cc1c(-c2ccccc2)ccnc1Oc1ccccc1	-7
COc1ccc(S(=O)(=O)N/N=C(/C)c2cccc(NC(=O)c3ccccc3Cl)c2)cc1	-5
OC(CN1CCN(c2cccc(C(F)(F)F)c2)CC1)c1c[nH]c2ccccc12 (stereo not given)	6
N#Cc1c(NCCN)nc(NCc2ccccc2)c2c1CCN(Cc1ccccc1)C2	58*
O=C(Cn1nnc2ccccc21)C1CC1	3
CN1c2ccsc2C(O)=C(C(=S)Nc2ccc(F)c(Cl)c2)S1(=O)=O	14
Nn1c(N2CCCCC2)nc2ccccc21	-9
COc1ccc(NS(=O)(=O)c2ccc3oc(SC4CCOC4=O)nc3c2)cc1 (stereo not given)	6
CCn1c(=O)c(C(=O)NCc2ccccn2)c(O)c2ccccc21	-5
COc1ccc(OC)c(NC(=O)c2ccccc2NS(=O)(=O)c2cccc3cccnc23)c1	-1
CCOc1ccc(-n2ccnc2SCC(=O)NCc2ccc3c(c2)OCO3)cc1	-5
Nc1[nH]nc2nc(NCc3ccccc3)c3c(c12)CCN(Cc1ccccc1)C3	-3
CSC1=N/C(=C\c2ccc(C)o2)C(=O)S1	7
COc1cc(/C=N\NC(=O)Cn2nnc3ccccc32)cc(OC)c1OC	4
Clc1ccc(-c2cn3cccnc3n2)cc1	-4
O=C(Nc1ccccc1)Nc1ccc(S(=O)(=O)N2CCCCC2)cc1	3
C=CCn1c(=O)c(C(=O)Nc2cccnc2)c(O)c2ccccc21	16
COc1ccc(-n2cnc3c(cnn3CCC#N)c2=N)cc1	-2
COc1cc(C)c(Cl)cc1S(=O)(=O)NCC1CCCO1 (stereo not given)	-1
CCN(Cc1nc2ccccc2c(=O)[nH]1)Cc1cc(=O)oc2cc(OC)ccc12	5
O=c1c2ccccc2c2c(O)nc(-c3ccccc3)n2n1Cc1ccccc1	2
SMILES	Artemis inh
Cc1c(Cc2c(Cl)cccc2Cl)c(=O)ccn1C(C)c1ccccc1 (stereo not given)	-4
C/C(Cn1nc([N+](=O)[O-])cc1C)=N\NC(=O)c1cccc(Br)c1	-1
COC(=O)/C=C/C(=O)Nc1cccnc1	35*
COC(=O)c1ccccc1NC(=O)CSc1nnc(-c2ccc(OC)cc2)n1C	10
CCc1ccc2[nH]c(=O)c(CN(Cc3ccccc3)Cc3nnnn3Cc3ccco3)cc2c1	21
COC(=O)c1cc(C(=O)OC)cc(S(=O)(=O)Nc2ccc(Cl)c(N)c2)c1	12
COC(=O)[C@@H]1[C@@H](C#N)C2(c3ccccc3-c3ccccc32)N(c2ccc(Cl)cc2)N1C#N	40*
Cc1cc(-c2nnc3sc(-c4ccc(Cl)cc4Cl)nn23)n[nH]1	6
CCOc1cc(/C=C2\N=C(SC)SC2=O)cc([N+](=O)[O-])c1OC(C)=O	33*
Cc1[nH]n(-c2ccccc2)c(=O)c1-c1cccc(Cl)c1	7
CC(=O)N(Cc1ccc(F)cc1)C1=C(NCc2ccccc2)C(=O)c2ccccc2C1=O	39*
CCOC(=O)c1c(C)[nH]c(C=Nc2ccc(OC)cc2)c1O	10
Cc1ccccc1CNC(=O)c1ccc(CSCc2ccccc2)cc1	1
CCOC(=O)/C=c1\s/c(=C(\C#N)C(=O)OCC)n(-c2ccccc2)c1=O	31*
COc1ccc(OC)c(S(=O)(=O)N2CCC(C(=O)Nc3cccc(C(F)(F)F)c3)CC2)c1	-1
CC(C)COC(=O)Cn1cnc2ccc(Br)cc2c1=O	0
CCOC(=O)N1CCN(Cc2nc(N)nc(Nc3ccc(Oc4ccccc4)cc3)n2)CC1	39*
Cc1cc(=O)n2[nH]c(-c3ccc(Cl)cc3)cc2n1	-1
O=C(O)c1ccccc1C(=O)c1cccs1	-3
COc1ccccc1-c1nnc(NC(=O)c2ccc(S(=O)(=O)N(C)C)cc2)o1	7
CC12CCC(C(=O)N(NC(=O)c3cc(Cl)ccc3O)C1=O)C2(C)C (stereo not given)	-3
O=C(CSc1ncnc2c1nnn2-c1ccc(F)cc1)NCC1CCCO1 (stereo not given)	0
Cc1nc2c(c(=O)n1CCC1=CCCCC1)c1nc3ccccc3nc1n2/N=C/c1ccco1	41*
CSCCC1NC(=O)N(CC(=O)Nc2cccc3ccccc23)C1=O (stereo not given)	-8
CCOC(=O)CSc1nnnn1-c1cc(OC)c(Cl)cc1OC	-13
COc1ccc(N/C(N)=N/c2nc(CSc3ccc(C)cc3)cc(=O)[nH]2)cc1	14
CC(C)(C)c1cc(/C=N/NC(=O)Cc2nc3ccccc3[nH]2)cc(C(C)(C)C)c1O	32*
Clc1ccc(CSc2nnc(-c3sccc3-n3cccc3)o2)cc1	1
